Where “and” joins values, the source holds several entries; their conditions need not be identical. Identical values can stand only once. A structure can be active in one record and inactive in another. Calls of active or inactive are those of the source. Rule for the calls: active = hit-call score of the fitted dose curve at least 0.9, where 1 is the maximum; inactive = score below 0.9.
Legend:
[1] = read-out: Eotaxin 3, CCL26 (gene 10344); assay: BSK_BF4T_Eotaxin3: BioMAP Diversity Plus: BF4T Assay for Eotaxin 3 Biomarker Activity (AID 2284258); conditions: primary human bronchial epithelial cells with fibroblasts
How it was run: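 Co-culture of human bronchial epithelial cells and dermal fibroblasts, exposed to chemicals for 24 h versus DMSO. Eotaxin-3 quantified by ELISA; cytotoxicity checked in parallel cultures by sulforhodamine B total-protein staining.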

[2] = read-out: Monocyte Chemoattractant Protein-1 (MCP1), CCL2 (gene 6347); assay: BSK_BF4T_MCP1: BioMAP Diversity Plus: BF4T Assay for Monocyte Chemoattractant Protein-1 (MCP1) Biomarker Activity (AID 2284259); conditions: primary human bronchial epithelial cells with fibroblasts
How it was run: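 Co-culture of bronchial epithelial cells and dermal fibroblasts dosed with chemical; MCP-1 measured by ELISA 24 h later. Activity fitted in positive direction versus DMSO; cytotoxicity checked by SRB staining in parallel cultures.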

[3] = read-out: Intercellular Adhesion Molecule 1 (ICAM1), ICAM1 (gene 3383); assay: BSK_BF4T_ICAM1: BioMAP Diversity Plus: BF4T Assay for Intercellular Adhesion Molecule 1 (ICAM1) Biomarker Activity (AID 2284260); conditions: primary human bronchial epithelial cells with fibroblasts
How it was run: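 Co-culture of human bronchial epithelial cells and dermal fibroblasts exposed 24 h to chemical; cell-surface ICAM-1 quantified by ELISA. Parallel SRB total-protein staining assessed cytotoxicity; activity fitted relative to DMSO.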

[4] = read-out: Interleukin-8 (IL8), CXCL8 (gene 3576); assay: BSK_MyoF_IL8: BioMAP Diversity Plus: MyoF Assay for Interleukin-8 (IL8) Biomarker Activity (AID 2284261); conditions: primary human lung fibroblasts
How it was run: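 Lung fibroblasts (human primary) → chemical exposure → 24 h → IL-8 measured by ELISA. Signal increase scored versus DMSO control.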

[5] = read-out: CD90, THY1 (gene 7070); assay: BSK_BF4T_CD90: BioMAP Diversity Plus: BF4T Assay for CD90 Biomarker Activity (AID 2284262); conditions: primary human bronchial epithelial cells with fibroblasts
How it was run: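 Co-culture of human bronchial epithelial cells and dermal fibroblasts, 24 h compound exposure. Cell-surface CD90 measured by ELISA relative to DMSO; parallel SRB total-protein staining for cytotoxicity.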

[6] = read-out: Interleukin-8 (IL8), CXCL8 (gene 3576); assay: BSK_BF4T_IL8: BioMAP Diversity Plus: BF4T Assay for Interleukin-8 (IL8) Biomarker Activity (AID 2284263); conditions: primary human bronchial epithelial cells with fibroblasts
How it was run: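 Human bronchial epithelial cells with dermal fibroblasts co-culture; IL-8 measured by ELISA 24 hours after dosing, fitted vs DMSO. Cytotoxicity tracked in parallel cultures by SRB total-protein staining.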

[7] = read-out: Interleukin-1 alpha (IL1a), IL1A (gene 3552); assay: BSK_BF4T_IL1a: BioMAP Diversity Plus: BF4T Assay for Interleukin-1 alpha (IL1a) Biomarker Activity (AID 2284264); conditions: primary human bronchial epithelial cells with fibroblasts
How it was run: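 Human bronchial epithelial cells co-cultured with dermal fibroblasts, dosed and read at 24 h. Secreted/surface IL-1α quantified by ELISA; gain-of-signal fitted relative to DMSO baseline. Parallel SRB total-protein staining tracked cytotoxicity.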

[8] = read-out: Decorin, DCN (gene 1634); assay: BSK_MyoF_Decorin: BioMAP Diversity Plus: MyoF Assay for Decorin Biomarker Activity (AID 2284265); conditions: primary human lung fibroblasts
How it was run: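 ELISA readout of decorin, 24 h post-dosing; primary human lung fibroblast (MyoF) culture; gain-of-signal fit vs DMSO baseline.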

[9] = read-out: KRT18 (gene 3875); assay: BSK_BF4T_Keratin818: BioMAP Diversity Plus: BF4T Assay for Keratin 818 Biomarker Activity (AID 2284266); conditions: primary human bronchial epithelial cells with fibroblasts
How it was run: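 Co-culture of human bronchial epithelial cells and dermal fibroblasts, chemical exposure 24 h. Keratin 8/18 measured by ELISA; positive-direction fit vs DMSO. SRB total protein run in parallel cultures for cytotoxicity.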

[10] = BSK_MyoF_SRB: Viability Assessment in the BioMAP Diversity Plus: MyoF Assay (AID 2284267); conditions: primary human lung fibroblasts;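 note: total protein by SRB absorbance in parallel cultures as cytotoxicity measure; cells assessed 24 h after compound addition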
How it was run: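 Cytotoxicity in primary human lung fibroblasts is gauged by SRB total-protein staining 24 h after dosing, with DMSO as the negative control.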

Measured: AC50

C=C(C)C(=O)OCCC(F)(F)C(F)(F)C(F)(F)C(F)(F)C(F)(F)C(F)(F)F
inactive: all assays above

FC(F)(I)C(F)(F)C(F)(F)C(F)(F)C(F)(F)C(F)(F)I
active: [1] 8.19 µM [middle of 5 runs] | [2] 8.32 µM [middle of 5 runs] | [4] 15 µM and 16.4 µM and 15.6 µM | [5] 6.21 µM | [6] 14.9 µM [middle of 5 runs] | [7] 22.7 µM [middle of 5 runs] | [8] 7.74 µM [middle of 5 runs] | [10] 7.31 µM [middle of 5 runs]
inactive: [4] | [5]

NCC(F)(F)C(F)(F)C(F)(F)C(F)(F)C(F)(F)C(F)(F)C(F)(F)F
active: [2] 220 nM
inactive: [1] | [2] | [3] | [4] | [5] | [6] | [7] | [8] | [9] | [10]

OCCC(F)(F)C(F)(F)C(F)(F)C(F)(F)C(F)(F)C(F)(F)C(F)(F)C(F)(F)F
active: [1] 13.5 µM and 9.61 µM | [2] 21.2 µM and 30 µM | [3] 30 µM | [4] 14.9 µM | [7] 21.5 µM | [8] 15.1 µM and 14.5 µM | [9] 38.6 µM | [10] 15.1 µM and 14.7 µM
inactive: [4] | [5] | [6] | [7] | [9]

C[C@@H]1C[C@H]2[C@@H]3CCC4=CC(=O)C=C[C@]4(C)[C@@]3(F)[C@@H](O)C[C@]2(C)[C@@]1(O)C(=O)COP(=O)(O)O
inactive: [1] | [2] | [3] | [4] | [5] | [6] | [7] | [8] | [9] | [10]
active: [1] 951 nM

CCCCCCCCCCCCCC[N+](C)(C)C
active: [4] 9.47 µM | [8] 28.4 µM | [10] 5.25 µM

OCCC(F)(F)C(F)(F)C(F)(F)C(F)(F)C(F)(F)C(F)(F)F
inactive: all assays above
